The list is not random: actives were taken first. Their share in the collection is about 2.7%.
HEK293 tox: qHTS of GLP-1 Receptor Inverse Agonists: Cytotox Screen; Potency, µM (doses to about 38.3 µM), for inactives: at the top dose activity change, negative = inhibition, actives largely listed as inhibitors; 0.13% of 410,000 active; HEK293 cAMP-luciferase reporter cells, luminescence, 24 h; AID 624418, 2012;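 further: loss of luciferase light is scored as toxicity; potency means the concentration at half of the fitted maximal effect; on the % scale 0 is the no-effect control and ±100 the full control effect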
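1536-well qHTS counterscreen of the MLSMR; 200 cells/uL, 12 h pre-incubation, 23 nL cpd, 24 h at 37 deg C 5% CO2, luciferase detection reagent, 12 min RT, luminescence. Inhibition = undesired.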
TrxR1 inh: qHTS Assay for Inhibitors of Mammalian Selenoprotein Thioredoxin Reductase 1 (TrxR1): qHTS; Thioredoxin reductase 1, cytoplasmic (Rattus norvegicus), O89049; recombinant rTrxR1, NADPH fluorescence consumption, selenite substrate; Potency, µM (series often up to 114 µM), inactives show top-dose activity change, negative = inhibition, most hits filed as inhibitors; 1% of 390,000 active; AID 588453, 2011; further: potency means the concentration at half of the fitted maximal effect; on the % scale 0 is the no-effect control and ±100 the full control effect; nearly all actives have a fitted effect of over 65% in size
Target sequence (O89049 whole entry, looked up): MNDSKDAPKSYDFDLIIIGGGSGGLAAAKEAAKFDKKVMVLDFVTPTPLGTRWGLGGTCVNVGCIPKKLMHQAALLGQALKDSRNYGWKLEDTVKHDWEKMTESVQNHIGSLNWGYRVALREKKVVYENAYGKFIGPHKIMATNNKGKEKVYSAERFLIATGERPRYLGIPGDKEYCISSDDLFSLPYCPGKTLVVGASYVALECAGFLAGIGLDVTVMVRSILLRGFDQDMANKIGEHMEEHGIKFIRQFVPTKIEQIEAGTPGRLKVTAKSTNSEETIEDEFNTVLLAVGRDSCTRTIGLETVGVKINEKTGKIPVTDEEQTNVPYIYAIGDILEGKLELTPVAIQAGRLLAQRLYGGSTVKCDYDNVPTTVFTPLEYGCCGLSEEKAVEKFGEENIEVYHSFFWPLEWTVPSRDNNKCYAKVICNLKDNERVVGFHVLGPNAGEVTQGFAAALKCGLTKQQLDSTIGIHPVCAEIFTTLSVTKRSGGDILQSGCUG
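Rat TrxR1 (90 nM in the dispensed reagent) was pre-reduced with 400 uM NADPH for 5 min at room temperature, then incubated with compound for 15 min. After 400 uM selenite was added, NADPH fluorescence (Ex 340/Em 450 nm) was followed for 8 min.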
GLP1R inv ag: qHTS of GLP-1 Receptor Inverse Agonists (Inhibition Mode) | Glucagon-like peptide 1 receptor (Homo sapiens), P43220 | HEK293 GLP-1R CRE-luciferase, luminescence, 24 h; GLP-1R form is constitutively active | Potency, µM (titrated, usually from 38.3 µM), for the others: top-dose activity change, negative = inhibition, most hits filed as inhibitors | 1.6% of 410,000 active | AID 624417, 2012; further: potency means the concentration at half of the fitted maximal effect; on the % scale 0 is the no-effect control and ±100 the full control effect; nearly all actives have a fitted effect of over 55% in size
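Inverse agonism was detected as reduced cAMP-driven luciferase luminescence after 24 h compound treatment. The cells were HEK293 clones expressing constitutively active human GLP-1R with the reporter. Reporter-only and GPR119 cell lines served as counterscreen controls.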
TrxR1 substrate: qHTS Assay for Substrates of Mammalian Selenoprotein Thioredoxin Reductase 1 (TrxR1): qHTS. Thioredoxin reductase 1, cytoplasmic (Rattus norvegicus), O89049. purified TrxR1 substrate turnover, NADPH consumption readout. Potency, µM (series often up to 114 µM), for inactives: at the highest dose activity change, negative = substrate turnover. 0.01% of 390,000 active. AID 588456, 2011; further: potency means the concentration at half of the fitted maximal effect; on the % scale 0 is the no-effect control and ±100 the full control effect; nearly all actives have a fitted effect of over 50% in size
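Rat TrxR1, dispensed at 90 nM, was prereduced with 400 uM NADPH (final) for 5 min at ~22 deg C, then incubated with compound 15 min before 400 uM selenite. A first-read NADPH fluorescence drop versus no-compound background flagged substrates.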
GLP1R ag: qHTS of GLP-1 Receptor Agonists | Glucagon-like peptide 1 receptor (Homo sapiens), P43220 | HEK293 GLP-1R CRE-luciferase, luminescence, 4-6 h; cells express a hypersensitive GLP-1R form | Potency, µM (highest dose often 45.6 µM), without a hit: at the highest dose activation, actives largely listed as activators | 0.007% of 380,000 active | AID 624172, 2012; further: potency means the concentration at half of the fitted maximal effect; % of control where 0% means no effect
mIDH1 inhibitor: qHTS for Inhibitors of mutant isocitrate dehydrogenase 1 (IDH1): qHTS; Isocitrate dehydrogenase [NADP] cytoplasmic (Homo sapiens), O75874; IDH1-R132H enzyme, NADPH consumption, diaphorase/resazurin fluorescence; AID 602179, 2012; 0.093% of 390,000 active; Potency, µM (doses to about 76.6 µM), without a hit: at the top dose activity change, negative = inhibition, actives largely listed as inhibitors; further: potency means the concentration at half of the fitted maximal effect; on the % scale 0 is the no-effect control and ±100 the full control effect; nearly all actives have a fitted effect of over 65% in size
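IDH1-R132H (0.5 ug/mL) preincubated 30 min with compound, then NADPH (0.016 mM) and alpha-KG (2 mM) added; 80 min at RT, pH 7.5. Remaining NADPH coupled via diaphorase/resazurin to fluorescence (540/590 nm); concentration-response curves normalized to no-enzyme control.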
Resorufin autofl: qHTS for Inhibitors of mutant isocitrate dehydrogenase 1 (IDH1): Cherrypicks Autofluorescence Interference; inhibition of signal, % at 51.2 µM; shares compounds with mIDH1 inhibitor; 750 tested, under 10 active; Resorufin detection reagent fluorescence interference, cell-free;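 further: 0% = wells with normal resorufin and full inhibition = wells lacking resorufin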
WT IDH1 inh: qHTS for Inhibitors of mutant isocitrate dehydrogenase 1 (IDH1): Cherrypicks in WT IDH1 | 9% of 750 active | Potency, µM (titrated, usually from 115 µM), without a hit: top-dose activity change, negative = inhibition, actives largely listed as inhibitors | AID 623995, 2012 | shares compounds with mIDH1 inhibitor | WT IDH1 enzyme, NADPH diaphorase/resazurin fluorescence;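 further: potency means the concentration at half of the fitted maximal effect; 0% = full WT IDH1 enzyme control and full inhibition = no enzyme wells; nearly all actives have a fitted effect of over 55% in size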
IDH1 R132H conf: qHTS for Inhibitors of mutant isocitrate dehydrogenase 1 (IDH1): Confirmation of Cherrypicks; 83% of 750 active; shares compounds with mIDH1 inhibitor; IDH1 R132H enzyme, NADPH diaphorase/resazurin fluorescence; Potency, µM (titrated, usually from 76.6 µM), for the others: at the highest dose activity change, negative = inhibition, most hits filed as inhibitors; further: potency means the concentration at half of the fitted maximal effect; nearly all actives have a fitted effect of over 50% in size
Starred values were filed as active, the others as inactive; ? = inconclusive; . = not tested or not shown; [ ] = dose if it differs, or a comment. The call rests on the fitted dose curve; in most records, active means well fitted curve in the direction sought with a large enough effect; inconclusive means small, poorly fitted or top-dose-only effect, or another doubt; inactive means no such curve, though single readings can be large; an effect the other way counts as inactive or inconclusive.

SMILES | HEK293 tox | TrxR1 inh | GLP1R inv ag | TrxR1 substrate | GLP1R ag | mIDH1 inhibitor | Resorufin autofl | WT IDH1 inh | IDH1 R132H conf
CC(C)CN(CC(C)C)c1ccc(C=C2C(=O)NC(=S)NC2=O)cc1[N+](=O)[O-] | -11% | 2.5µM* | ? | -7% | -27% | ? | -3 | -2% | 40µM*
O=C(CCl)NCc1cc(-c2ccc(Cl)cc2)no1 | ? | -61% | ? | 10%[57.1 µM] | 10% | 2% | . | . | .
COc1ccc(/C(=N/OC(C)=O)c2nccc3cc(OC)c(OC)cc23)cc1OC | -7% | 5% | 58% | -8% | 12% | -7% | . | . | .
CCCCOc1ccc(CC2C(=O)N(C)C(=O)N(C)C2=O)cc1 | 13% | -9% | 7% | -8% | 4% | ? | -1 | 114% | 45µM*
COc1cccc(-c2nc3c(C#N)c[nH]n3c2NC2CCCCC2)c1OC | ? | 14% | 8% | 3% | . | 0% | . | . | .
CN[C@H](C)[C@H](O)c1ccccc1 | 4% | 13% | 6% | 2% | 11% | -10% | . | . | .
Cc1ccc(-c2cc(-c3ccc(C)cc3)[n+](-c3ccc(C(=O)O)cc3)c(-c3ccc(C)cc3)c2)cc1 | -2% | 14% | 18% | 20% | -1% | 5% | . | . | .
COc1ccc(Cl)cc1NC(=O)CCCS(=O)(=O)c1nc(-c2ccc(OC)c(OC)c2)cc(C(F)(F)F)n1 | ? | 22% | ? | 36% | . | -8% | . | . | .
NS(=O)(=O)c1ccc(N=Cc2c(O)n(C3CCCCC3)c(=O)n(C3CCCCC3)c2=O)cc1 | -22% | 22% | ? | 4% | -2% | -7% | . | . | .
Cc1nc2cc(C(F)(F)F)ccc2n1C1CCN(Cc2nnnn2Cc2ccc3c(c2)OCO3)CC1 | 1% | 0% | ? | -10% | -10% | ? | -4 | 14% | 16µM*
Cn1c(=O)c2c(-c3ccccc3)n3c(c2n(C)c1=O)C(c1cc(Cl)ccc1O)Nc1ccccc1-3 (stereo not drawn) | -1% | 21% | 3% | 4% | . | 40µM* | -4 | 5% | 14µM*
O=C1NC(=O)C(=Cc2ccc(-c3ccc(Cl)cc3)o2)C(=O)N1 | -4% | -60% | ? | 7%[57.1 µM] | 7% | ? | 3 | 2% | 40µM*
O=c1[nH]c(O)c(/C=C2/C=CC(c3cc(Cl)ccc3Cl)=N2)c(=O)[nH]1 | 7% | 2% | -7% | 0% | 3% | 29µM* | 3 | 45µM* | 11µM*
Clc1ccc(C(c2ccc(Cl)cc2)n2cc[n+](CC(OCc3ccc(Cl)cc3Cl)c3ccc(Cl)cc3Cl)c2)cc1 (stereo not drawn) | ? | ? | ? | -4%[57.1 µM] | -20% | 18µM* | -8 | ? | 7.9µM*
COc1cc(C=C2C(=O)NC(=O)NC2=O)cc(OC)c1OC | -35% | ? | -3% | 4%[0.0914 µM] | -14% | -4% | . | . | .
Cc1cc(C=C2C(=O)NC(=S)NC2=O)c(C)n1C1CCCC1 | -7% | ? | -16% | -4%[57.1 µM] | 12% | 1% | . | . | .
Cc1ccc2nc(-c3ccncc3)cc(C(=O)N3CCC4(CC3)OCCO4)c2c1 | 8% | 18%[57.1 µM] | 2% | 10%[57.1 µM] | -5% | 1% | . | . | .
O=C(O)CSCC(=O)N(Cc1ccccc1)c1nc(-c2ccccc2)c(-c2ccccc2)s1 | -3% | 14% | ? | 3% | -2% | ? | 3 | 5% | 40µM*
COc1ccc(-c2c3c(=O)n(C)c(=O)n(C)c3c3n2-c2ccccc2NC3c2ccccc2OC)cc1 (stereo not drawn) | -4% | 7% | 4% | -5% | . | 45µM* | 0 | 3% | 6.3µM*
COC(=O)C1=C(C)NC(=S)NC1c1ccc(N(CCCl)CCCl)cc1Cl (stereo not drawn) | ? | 6%[11.4 µM] | -12% | 7%[11.4 µM] | 1% | ? | 5 | 2% | 11µM*
Cc1ccc(C[n+]2c(-c3ccc(C)cc3)cc(-c3ccc(C)cc3)cc2-c2ccc(C)cc2)cc1 | ? | 7% | ? | 63% | -4% | 40µM* | 0 | 12% | 22µM*
O=c1[nH]cnc2[nH]cc(CN3CCCCC3)c12 | . | . | . | . | -5% | . | . | . | .
CCOc1ccccc1Oc1coc2cc(OC(=O)c3ccco3)ccc2c1=O | 7% | 15% | 3% | 18% | -1% | ? | -9 | 1% | 28µM*
CCOc1ccc(C2c3c(-c4ccccc4O)n[nH]c3C(=O)N2Cc2ccncc2)cc1 (stereo not drawn) | -22% | 5% | -17% | -3% | . | ? | -5 | 1% | 40µM*
CCC(C)N1CCN(C(=O)COc2ccc3ccccc3c2)CC1 (stereo not drawn) | -9% | 20% | ? | 2% | 7% | 8% | . | . | .
CC(C)[C@@]1(NC(=O)[C@H]2C[C@H]3c4cccc5[nH]cc(c45)C[C@@H]3N(C)C2)O[C@]2(O)[C@H]3CCCN3C(=O)CN2C1=O (tested in a mixture with another compound) | . | . | . | . | 4% | . | . | . | .
